Screening results as filed in PubChem BioAssay.
The list is not random: actives were taken first. Their share in the collection is about 19%.
uPA surface inh – inhibitors of cell surface uPA generation; 330,000 compounds, 0.31% hits; Potency, µM (series often up to 38.3 µM), inactives show at the highest dose activity change, negative = inhibition, actives largely listed as inhibitors; cell surface uPA generation assay, qHTS; active = well fitted inhibition curve with a large enough effect; inconclusive = small, poorly fitted or top-dose-only effect; inactive = no such curve, though single readings can be large or run the other way; tested in mouse RAW 264.7 cells; note: potency is the fitted concentration of half-maximal effect; nearly all actives have a fitted effect of over 55% in size
IL1B secr inh – blocks inflammasome-driven IL-1 beta release; 360,000 compounds, 4.7% hits; activity change, % at 57.5 µM; THP-1 LPS/ATP IL-1B secretion, AlphaLISA, 16 h; stronger effect = lower value; AID 743279; in the data active = activity change below about -50%; inconclusive = mostly about -30% to -49%
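Secreted IL-1B measured by AlphaLISA bead assay after 16 h compound exposure of THP-1 cells; compounds (final up to 57.5 uM) added 1 h before LPS (250 ng/mL) and ATP (1.25 mM) stimulation; lower signal means less secretion.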
HT1080-NT tox – kills 2HG-producing HT-1080-NT fibrosarcoma cells; HT-1080-NT fibrosarcoma viability, CellTiter-Glo ATP luminescence, 48 h; Potency, µM (top dose mostly 46.1 µM), inactives show at the top dose activity, negative = less viability, usual class: cytotoxic; 360,000 compounds, 1.6% hits;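 note: NT is the 2HG producing partner of a matched IDH1 knockdown line; potency is the fitted concentration of half-maximal effect; 0% = DMSO-treated cells and -100% = media-only wells without cells; nearly all actives have a fitted effect of over 55% in size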
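Viability of the 2HG-overproducing fibrosarcoma line after 48 hours of compound exposure at 37 degrees C was determined by luminescence with CellTiter-Glo, and concentration-effect curves were then fitted and categorized.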
DT40 TDP1 CPT – DT40-hTDP1 cell growth loss with CPT | chicken DT40 Tdp1-/-;hTDP1 cells + 20 nM CPT, ATP luminescence, 48 h | Potency, µM (highest dose often 46.2 µM), without a hit: at the highest dose activity change, negative = growth inhibition, actives largely listed as inhibitors | 420,000 compounds, 12% hits; note: potency is the fitted concentration of half-maximal effect; nearly all actives have a fitted effect of over 55% in size
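Cell growth measured by CellTiter-Glo luminescence after a minimum 48 h, 37 C compound exposure with 20 nM CPT in Tdp1-knockout DT40 cells stably expressing hTDP1, seeded 400/well; qHTS titration format.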
TDP1 cell noCPT – qHTS for Inhibitors of human tyrosyl-DNA phosphodiesterase 1 (TDP1): qHTS in cells in absence of CPT | DT40 Tdp1-/- hTDP1 cells, no CPT, ATP luminescence, 48 h | 420,000 compounds, 15% hits | AID 686978, 2013 | Potency, µM (highest dose often 46.2 µM), for inactives: at the top dose activity change, negative = growth inhibition, actives largely listed as inhibitors; note: potency is the fitted concentration of half-maximal effect; nearly all actives have a fitted effect of over 55% in size
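Cells were dispensed at 400 per well, compounds added by pin tool, plates incubated ≥48 hr at 37 °C, then CellTiter-Glo added for 30 min at room temperature before luminescence reading. Line: DT40 Tdp1-/- complemented with hTDP1; camptothecin omitted.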
HT1080 IDH1KD tx – toxicity to HT-1080 IDH1 knockdown cells (counter line) | HT-1080 IDH1 knockdown viability, ATP luminescence, 48 h | Potency, µM (top dose mostly 46.1 µM), inactives show at the highest dose activity, negative = toxicity, usual class: cytotoxic | 360,000 compounds, 2% hits;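 note: potency is the fitted concentration of half-maximal effect; 0% = DMSO wells and -100% = cell-free medium wells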
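HT-1080-IDH1KD cells (IDH1 knocked down), 750/well in RPMI with 5% FBS, treated with compound 48 h at 37 degrees C. Viability by CellTiter-Glo luminescence, normalised to DMSO and no-cell wells; concentration-response curves classed.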
* = called active by the depositor; ? = inconclusive; · = not tested or not shown; [ ] = remark or other dose. Unless noted, calls come from the whole dose curve; as a rule, active = well fitted curve in the direction sought with a large enough effect; inconclusive = small, poorly fitted or top-dose-only effect, or another doubt; inactive = no such curve, though single readings can be large; an effect the other way counts as inactive or inconclusive. Unless noted, % is set by controls: 0 for no effect and ±100 for the full control effect.

SMILES | uPA surface inh | IL1B secr inh | HT1080-NT tox | DT40 TDP1 CPT | TDP1 cell noCPT | HT1080 IDH1KD tx
COc1cccc(CNC(=O)c2cc3c(c(-c4cccc(-c5cccc(C#N)c5)c4)n2)[C@H](CCO)N(S(=O)C(C)(C)C)C3)c1 (stereo not given in full) | · | -17.2 | 7.3% | ? | 14.6µM* | 7.6%
Cc1onc(-c2ccccc2Cl)c1C(=O)Nc1ccccc1 | 6.0% | -0.2 | -2.6% | 11.6µM* | ? | -4.2%
CCN(c1cccc(C)c1)S(=O)(=O)c1ccc(-n2cccn2)cc1 | -20.3% | -13.8 | -15.2% | ? | ? | -7.3%
Fc1ccc(Cn2c(-c3cscn3)nc3ccccc32)c(Cl)c1 | -1.1% | -9.7 | -5.6% | ? | ? | -9.3%
COc1ccc(NC(=O)NC(C)(C(F)(F)F)C(F)(F)F)cc1 | 1.2% | 0.0 | 1.6% | ? | 16.4µM* | -2.0%
COc1ccc(CC(=O)Nc2nn(C)c3nc4c(C)cccc4cc23)cc1 | -2.7% | · | 11.3% | -25.8% | ? | 0.2%
Cc1cccc(N2CCN(C(=O)C(Cc3ccccc3)n3cccc3)CC2)c1C (stereo not given) | ? | 22.0 | -13.8% | 18.4µM* | 16.4µM* | ?
CCCCNC(=O)C1(C)CCN1C(=O)c1cc(-c2ccccc2)cs1 (stereo not given) | · | 45.4 | -17.6% | ? | ? | -0.1%
CC(OC(=O)C1=Cc2ccccc2OC1)C(=O)NC(C)(C)C (stereo not given) | 5.1% | -6.1 | 4.1% | -27.9% | ? | 3.8%
Cc1c(C(=O)OC(C)C)sc(NC(=O)c2cnccn2)c1C(=O)OC(C)C | 5.4% | 54.9 | -2.3% | -12.9% | 9.3% | 0.1%
CCC(C(=O)NC1CCCC1)N(C(=O)Cn1nnc(-c2ccc(OC)c(OC)c2)n1)C1CCCCC1 (stereo not given) | · | ? | 7.8%[9.24 µM] | 13µM* | ? | -4.5%
Cc1cccc(N2CCN(C(=O)N3CCOCC3)CC2)c1C | -10.0% | 60.3 | 16.4µM* | ? | 20.6µM* | ?
O=c1c(-c2cc(-c3ccccc3)nc3c2COc2ccc(Cl)cc2-3)coc2ccc(F)cc12 | · | · | · | 3.4% | 6.8% | ·
C/C(=N\O)c1ccc(Cl)cc1Cl | -1.4% | -2.5 | -12.9% | 5.1% | -11.6% | 4.1%
O=C(Nc1ccc(F)c(Cl)c1)Nc1c[nH]c(=O)[nH]c1=O | · | · | · | 0.8% | -22.1% | ·
CC(NC(=S)N1CCN(c2ccccc2)CC1)c1ccccc1 (stereo not given) | -28.6% | -1.3 | 8.4% | -3.5% | 11.7% | 4.5%
Nc1ccc(C(=O)Nc2ccc(Nc3ccncc3)cc2)cc1 | 7.7% | -2.2 | -2.8% | ? | 29.1µM* | -4.4%
Cc1cccc(C(=O)NC2CCN(C(=O)NCc3ccccc3)CC2)c1 | 1.9% | 0.7 | 16.5% | -11.1% | -16.1% | 14.5%
CCOc1cc(/C=N/NC(=O)c2ccc(N(C)S(=O)(=O)c3ccccc3)cc2)ccc1OC | -13.3% | -8.1 | -3.6% | ? | 20.6µM* | -3.2%
CCOc1ccc(N(CC(=O)N2CCN(c3ccc(F)cc3)CC2)S(=O)(=O)c2c(C)noc2C)cc1 | -11.8% | -24.3 | -1.8% | 25.9µM* | ? | -6.9%
Cc1ccc(C2=NN(C(=O)CNCCO)C(c3cccs3)C2)cc1 (stereo not given) | 6.4% | -0.3 | 7.0% | ? | ? | 9.7%
Cc1cc(Cn2nc(C(=O)NCC3CC3)cc2-c2ccccc2)on1 | -2.8% | -22.8 | -3.8% | -76.7% | ? | 2.3%
Cc1cc(-c2ccc(N=Nc3c(S(=O)(=O)O)cc4cc(S(=O)(=O)O)cc(N)c4c3O)c(C)c2)ccc1N=Nc1c(S(=O)(=O)O)cc2cc(S(=O)(=O)O)cc(N)c2c1O | · | · | · | 9.44µM* | 9.44µM* | ·
CCc1ccc(NC(=O)Cn2nnc(-c3ccccc3N)n2)cc1 | · | · | · | ? | -23.3% | ·
O=C(CN1CCN(C(=O)c2ccc(-c3nc4ccccc4s3)o2)CC1)Nc1ccc(F)cc1 | -13.9% | -12.5 | 3.6%[9.24 µM] | ? | 25.9µM* | -20.9%
